ALDH1A1 inh: ALDH1A1 (human) enzyme inhibition. actives 7.3% (n = 220,000). AID 1030. Purified ALDH1A1, NADH fluorescence, propionaldehyde substrate. Potency, µM (series often up to 75.3 µM), for inactives: at the top dose activity, negative = inhibition, most hits filed as inhibitors. P00352; active = well fitted inhibition curve with a large enough effect, not every such curve was filed as active; inconclusive = small, poorly fitted or top-dose-only effect, or another doubt; inactive = no such curve, though single readings can be large or run the other way;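 also: potency is read from the fitted curve at half-maximal effect; plate controls were no enzyme wells and a reference inhibitor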
Target sequence (P00352 whole entry, looked up): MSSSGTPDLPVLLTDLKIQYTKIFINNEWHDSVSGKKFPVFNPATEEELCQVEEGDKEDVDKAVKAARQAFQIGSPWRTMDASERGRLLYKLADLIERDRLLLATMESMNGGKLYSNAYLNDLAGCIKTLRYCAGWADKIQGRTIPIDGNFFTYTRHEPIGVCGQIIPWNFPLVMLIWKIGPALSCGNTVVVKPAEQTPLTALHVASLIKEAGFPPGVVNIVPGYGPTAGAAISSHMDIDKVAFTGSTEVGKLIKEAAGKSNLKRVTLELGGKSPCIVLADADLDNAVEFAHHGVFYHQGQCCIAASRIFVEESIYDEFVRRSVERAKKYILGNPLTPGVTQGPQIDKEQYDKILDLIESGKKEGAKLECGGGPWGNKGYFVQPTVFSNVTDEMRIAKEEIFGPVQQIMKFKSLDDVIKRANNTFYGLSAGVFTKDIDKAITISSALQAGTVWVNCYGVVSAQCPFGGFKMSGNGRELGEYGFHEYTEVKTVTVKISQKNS
IMPase Li cell: cell-permeable IMPase inhibitors with lithium potentiation. CHO-M1 cells, IP1 TR-FRET (IP-One), carbachol + lithium. Potency, µM (titrated, usually from 59.4 µM), for the others: at the top dose activity, negative = IMPase inhibition, actives largely listed as inhibitors. actives 0.35% (n = 210,000). AID 1457;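 also: IP1 builds up when IMPase is blocked and the TR-FRET signal falls; potency is read from the fitted curve at half-maximal effect; plate controls were basal vehicle for no effect and high inhibitor control for full effect; nearly all actives have a fitted effect of over 50% in size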
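Concentration–response in CHO-M1 cells, lithium-potentiated; 30 min at 37C. IP1 detected by competitive TR-FRET after 10 min lysis at RT. Hill-fitted AC50.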
NPSR antagonist: antagonists of human neuropeptide S receptor cAMP signaling; Potency, µM (titrated, usually from 38.3 µM), inactives show at the highest dose activity change, negative = inhibition, most hits filed as inhibitors; CHO-NPSR cells, cAMP TR-FRET, antagonist mode; actives 1% (n = 220,000); also: potency is read from the fitted curve at half-maximal effect; nearly all actives have a fitted effect of over 50% in size
12-hLO inh: blocks human 12-lipoxygenase activity. AID 1452. actives 0.12% (n = 150,000). Potency, µM (top dose mostly 57.1 µM), for the others: at the top dose activity change, negative = inhibition, usual class: inhibitors. P18054. purified 12-hLO, xylenol orange hydroperoxide absorbance; also: potency is read from the fitted curve at half-maximal effect; nearly all actives have a fitted effect of over 55% in size
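Xylenol orange chromogenic assay: hydroperoxide from 12hLO oxidises Fe(II), giving red-shifted Fe(III)-XO absorbance. Conditions: 150 nM enzyme, 40 uM arachidonic acid, 25 mM Hepes pH 7.0, 0.01% Triton X-100, 30 min, room temperature.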
IMPase cell inh: IMPase inhibition in cells; CHO-M1 cells, IP1 accumulation, HTRF TR-FRET ratio; inhibition (IP1 accumulation), % at 46.1 µM; 120,000 tested, under 10 active; active = well fitted curve in the direction sought with a large enough effect in the signal ratio, not every such curve was filed as active; inconclusive = small, poorly fitted or top-dose-only effect, or a change in a side signal; inactive = no such curve, though single readings can be large or run the other way; the % refers to the signal ratio;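 also: cells stimulated with carbachol in lithium chloride buffer; plate controls were DMSO basal wells for no effect and reference inhibitor wells for full effect; higher means more IMPase inhibition seen as more IP1 and lower FRET ratio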
Target sequence (P97697 whole entry, looked up): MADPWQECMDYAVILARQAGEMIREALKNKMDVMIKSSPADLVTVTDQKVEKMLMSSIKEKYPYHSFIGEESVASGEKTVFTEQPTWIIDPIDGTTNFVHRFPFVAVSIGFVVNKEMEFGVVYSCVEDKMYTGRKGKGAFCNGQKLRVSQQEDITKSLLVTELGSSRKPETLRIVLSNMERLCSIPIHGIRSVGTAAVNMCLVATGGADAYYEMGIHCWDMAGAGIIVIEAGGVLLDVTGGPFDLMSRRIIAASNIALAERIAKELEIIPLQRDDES
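The IP-One HTRF competitive assay in carbachol-stimulated CHO-M1 cells quantifies cellular IP1. Compounds spanned up to 46 uM final, and activity is expressed as AC50 from concentration-response fits of the ratio and donor data.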
HPGD inh: HPGD (human) dehydrogenase inhibition | actives 4.3% (n = 150,000) | AID 894 | Potency, µM, inactives show at the highest dose activity change, negative = inhibition, hits mostly inhibitors | P15428 | purified HPGD, NADH fluorescence kinetic, PGE2 substrate; active = well fitted inhibition curve with a large enough effect, not every such curve was filed as active; inconclusive = small, poorly fitted or top-dose-only effect, or another doubt; inactive = no such curve, though single readings can be large or run the other way; also: potency is read from the fitted curve at half-maximal effect
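NADH formation kinetics: reaction with 30 uM PGE2 and 1 mM NAD+ (final), 20 nM enzyme, Tris-HCl pH 8 with Tween 20, after 15 min compound preincubation at room temperature. Fluorescence change, last versus first of five reads.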
An asterisk follows results filed as active; ? = inconclusive; . = not tested or not shown; [ ] = dose if it differs, or a comment. Sampled rows, rich in hits. Any-hit rate of the full collection: about 8.9%. Unless noted, calls follow the shape of the dose curve; as a rule, active = well fitted curve in the direction sought with a large enough effect; inconclusive = small, poorly fitted or top-dose-only effect, or another doubt; inactive = no such curve, though single readings can be large; an effect the other way counts as inactive or inconclusive. Unless noted, % is scaled to controls: 0 for no effect and ±100 for the full control effect.

SMILES | ALDH1A1 inh | IMPase Li cell | NPSR antagonist | 12-hLO inh | IMPase cell inh | HPGD inh
CC(C)Oc1cccc(C(=O)NC(=S)Nc2cccc(C(F)(F)F)c2)c1 | 17.8µM* | 9.4%[38.3 µM] | -23.8%[46.1 µM] | ? | -0.5 | -21.9%
COc1ccc(/C=C(/CC(=O)NCc2ccc(Cl)cc2)c2nc3ccccc3s2)cc1 | ? | 13.1% | -25.4% | 2.7% | . | ?
COc1ccc(C(=O)Nc2cccc3c2C(=O)NC3=O)cc1S(=O)(=O)N1CCOCC1 | ? | 10µM* | ? | 9.3% | -4.3 | ?
CC(=O)[C@@H]1[C@@H]2C(=O)N(Cc3ccccc3)C(=O)[C@@H]2C2c3ccccc3C=CN21 (some centres not stated) | 20µM* | 2.6%[38.3 µM] | -0.9%[46.1 µM] | -7.0% | 3.6 | ?
O=C(CSc1nc2ccccc2c(=O)n1-c1ccccc1)NCc1ccc2c(c1)OCO2 | ? | 9.9%[38.3 µM] | -14.8%[46.1 µM] | 4.4% | 3.2 | -12.8%
Cc1cc(C)c(C#N)c(SCC(O)CS(=O)(=O)Cc2ccccc2)n1 (configuration not stated) | 28.2µM* | -1.9%[38.3 µM] | -19.3%[46.1 µM] | -4.9% | 2.1 | -17.8%
O=[N+]([O-])c1ccc(Cl)c2cccnc12 | 17.8µM* | -1.9% | 3.3% | . | . | .
N#Cc1nc(Cc2ccccc2)oc1NCc1ccccc1 | -3.0% | 3.2% | -4.0%[46.1 µM] | -5.1% | 22.8 | 14.1µM*
Cn1c(Cn2nnc3ccccc32)nnc1SCC(=O)N1c2ccccc2CCc2ccccc21 | 8.91µM* | 1.8%[38.3 µM] | -19.9%[46.1 µM] | -4.5% | 9.4 | -0.8%
COc1cc(CNc2ccc(N3CCCC3)cc2)cc(Cl)c1OC | ? | 26.3% | -11.6% | . | . | .
O=C(NCCN1C(=O)S/C(=C\c2ccccc2F)C1=O)C1CCN(S(=O)(=O)c2cccs2)CC1 | ? | 7.2% | -1.5% | -1.7% | . | -18.9%
Cc1nc2cnc(Oc3cccc(Cl)c3)nc2n(CCC#N)c1=O | -9.7% | -1.1% | . | -0.4% | . | -14.9%
O=C1CC(Sc2cccs2)C(=O)N1c1ccccc1 (configuration not stated) | 12.6µM* | . | -14.0% | . | . | .
CCCCC(=O)NNC(=S)NC(=O)c1ccc(C)cc1 | 25.1µM* | 8.3% | -8.5% | . | . | .
N/C(=N\OC(=O)CCCOc1ccccc1)c1ccccn1 | -4.2% | 2.0% | 8.4% | . | . | .
S=C(Nc1ccc(Cl)cc1)Nc1cccc2cnccc12 | 17.8µM* | 4.4% | -3.6% | -6.8% | . | ?
COc1ccc(CCN2C(=O)C3C4CC(C5C(C(N)=O)=NOC45)C3C2=O)cc1OC (configuration not stated) | ? | 18.8%[38.3 µM] | 1.7%[46.1 µM] | 6.1% | -4.4 | -8.9%
CN(C(=O)CSc1nnc2ccccn12)C1CCS(=O)(=O)C1 (configuration not stated) | -14.6% | 20.2%[38.3 µM] | -0.4%[46.1 µM] | 9.2% | -5.2 | -16.1%
O=C(CSC1=NCCS1)Nc1ccccc1F | 8.91µM* | -13.8%[38.3 µM] | -10.0%[46.1 µM] | 0.2% | 0.4 | 28.2µM*
CCNC(=O)CC1SC(=Nc2ccc(Cl)cc2)N(CC)C1=O (configuration not stated) | 11.8% | 8.0% | 15.0% | -2.3% | . | -5.8%
Cc1ccccc1-n1c(C)cc(/C=C(\C#N)C(=O)NCC2CCCO2)c1C (configuration not stated) | 14.1µM* | 10.7% | -5.4% | -4.1% | . | -12.3%
COc1cc(/C=N/NC(=O)CSc2cc(C)c(Br)cc2C)ccc1O | 0.5% | 42.4%[38.3 µM] | -5.3%[46.1 µM] | -8.4% | 2.7 | -12.5%
CC(C)(C)c1cc(CN(CCO)CCO)cc(C(C)(C)C)c1O | 2.51µM* | 15.3%[38.3 µM] | -6.2%[46.1 µM] | -27.0% | 6.7 | 25.1µM*
O=C(CSc1nc(Cc2ccccc2)nc2ccccc12)Nc1ccc2c(c1)OCCO2 | ? | -3.5%[38.3 µM] | -10.7%[46.1 µM] | -10.0% | ? | -9.6%
CCOC(=O)c1ccccc1NC(=O)C=C(C)C | 0.1% | . | 9.6%[46.1 µM] | 2.1% | 0.9 | .
SMILES | ALDH1A1 inh | IMPase Li cell | NPSR antagonist | 12-hLO inh | IMPase cell inh | HPGD inh
COc1ccc(CCNC(=O)COc2ccc(S(=O)(=O)N3CCCC3)cc2)cc1 | 10µM* | 4.4% | -11.6% | . | . | .
CC(=O)Nc1ccc(C(=O)CCl)cc1 | 0.0447µM* | 19.9% | . | -1.6% | . | -12.0%
Cc1ccc(-c2nnc(Nc3cccc(Cl)c3)c3ccccc23)cc1S(=O)(=O)N1CCN(C)CC1 | . | . | . | . | 5.6 | .
CC(=O)c1ccccc1OCCOc1ncnc2sccc12 | -0.3% | 3.4% | -7.1% | . | . | .
CCCOc1ccc(-c2nn(-c3ccccc3)cc2/C=C2\SC(N)=NC2=O)cc1 | 11.8% | ? | 3.98µM* | -2.7% | . | ?
O=C(NN1C(=O)C2C3C=CC(O3)C2C1=O)c1cccc(O)c1 (configuration not stated) | 20µM* | 5.6% | -4.0%[46.1 µM] | -1.0% | -3.9 | -3.4%
O=[N+]([O-])c1ccc(N/N=C/c2ccc(O)c(O)c2O)c(S(=O)(=O)N2CCOCC2)c1 | 3.55µM* | 16.9% | -35.0% | . | . | .
O=C(CN1CCC(c2nc3ccccc3[nH]2)CC1)Nc1ccc2c(c1)OCO2 | 4.4% | 12.2%[38.3 µM] | -11.1%[46.1 µM] | 1.9% | 14.8 | -8.4%
CCn1cc(Cl)c(C(=O)N2N=C(c3ccc4ccccc4c3)CC2c2ccccc2O)n1 (configuration not stated) | 5.8% | -4.6% | -24.6% | 0.1% | . | ?
CCOC(=O)c1cc(C(=O)OCC)c2cc(Br)ccc2n1 | ? | 10µM* | -11.4%[46.1 µM] | -6.4% | ? | -24.4%
COC(=O)Nc1ccc(S(=O)(=O)N2CCCC(C(=O)Nc3cccc4c3OCCO4)C2)cc1 (configuration not stated) | ? | -0.6%[38.3 µM] | -22.3%[46.1 µM] | 1.1% | -8.8 | -3.8%
CCOc1ccc(NC(=O)CN2CCN(CC(=O)Nc3cccc(F)c3)CC2)cc1 | 17.8µM* | 25.3%[38.3 µM] | -8.4%[46.1 µM] | -1.8% | -5.1 | 7.5%
COc1ccc(CCC(C)Nc2ccccc2F)cc1 (configuration not stated) | -3.9% | 4.6% | -1.8% | 2.4% | . | -8.9%
CCOc1cccc(C=Nc2cc(C)cc(C)c2O)c1O | 22.4µM* | 30.1%[38.3 µM] | -31.6%[46.1 µM] | -8.9% | 1.7 | 11.2µM*
Cc1cc(C)c(C#N)c(Sc2ccccc2N)n1 | 25.1µM* | 2.5% | -6.3% | . | . | .
CC(NC(=O)c1ccc(Br)cc1)c1ccccc1 (configuration not stated) | 11.2µM* | 0.5% | 3.0% | -1.4% | . | -6.3%
COc1cccc(-c2nc(S(=O)(=O)c3ccccc3)c(N3CCCCC3)o2)c1 | . | . | . | . | 2.7 | .
